Bioassay records from PubChem.
ABCB6 inh MLPCN: inhibitors of human ABC transporter ABCB6; Q9NP58; K562-ABCB6 porphyrin accumulation, flow cytometry, 1 h; stronger effect = lower value; fluorescence ratio to DMSO, % at 10 µM; hit rate 0.19% among 360,000; AID 602162;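 active means fluorescence ratio to DMSO below 75%, the collection mean minus 3 SD; inconclusive means too few cells collected in the well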;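 further: signal is porphyrin accumulated inside mitochondria; lower ratio means ABCB6 inhibition with less porphyrin fluorescence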
Target sequence (Q9NP58 whole entry, looked up): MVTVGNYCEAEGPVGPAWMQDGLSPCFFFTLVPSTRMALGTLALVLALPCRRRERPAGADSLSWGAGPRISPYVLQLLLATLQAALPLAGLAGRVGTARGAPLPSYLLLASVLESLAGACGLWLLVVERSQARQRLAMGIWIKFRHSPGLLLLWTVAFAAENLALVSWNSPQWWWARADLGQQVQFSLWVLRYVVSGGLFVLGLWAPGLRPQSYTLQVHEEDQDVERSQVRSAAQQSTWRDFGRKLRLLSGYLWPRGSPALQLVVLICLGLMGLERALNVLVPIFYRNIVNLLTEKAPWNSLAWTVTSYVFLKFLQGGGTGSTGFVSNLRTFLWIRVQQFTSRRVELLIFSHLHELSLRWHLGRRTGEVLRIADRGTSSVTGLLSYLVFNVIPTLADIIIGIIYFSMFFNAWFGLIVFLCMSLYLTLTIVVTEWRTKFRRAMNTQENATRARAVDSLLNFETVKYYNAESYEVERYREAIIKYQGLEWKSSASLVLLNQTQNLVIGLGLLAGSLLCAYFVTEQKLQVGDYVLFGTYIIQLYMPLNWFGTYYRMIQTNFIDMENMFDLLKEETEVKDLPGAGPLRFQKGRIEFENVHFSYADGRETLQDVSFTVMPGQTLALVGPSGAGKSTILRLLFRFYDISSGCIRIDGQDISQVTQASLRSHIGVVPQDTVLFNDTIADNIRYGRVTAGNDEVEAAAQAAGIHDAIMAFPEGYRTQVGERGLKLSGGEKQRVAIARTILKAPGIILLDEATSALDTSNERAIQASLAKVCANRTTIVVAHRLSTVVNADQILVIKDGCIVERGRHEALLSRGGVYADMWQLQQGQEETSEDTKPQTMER
Granule exo inh: lytic granule exocytosis inhibition; TALL-104 LAMP-1 surface exposure, flow cytometry; cells stimulated with thapsigargin and PMA; inhibition, % at 10 µM; hit rate 0.66% among 360,000; AID 651702;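 active means inhibition above about 55%, limit read from the data; inconclusive means no clear call, values can overlap the other calls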
Myeloid diff 2: compounds promoting myeloid differentiation; hit rate 1% among 360,000; AID 624256; calls only at 10 µM; ER-HoxA9 myeloid progenitors, lysozyme-GFP differentiation, flow cytometry;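 active means normalized GFP-positive differentiation at or above the plate's own cutoff, the solvent-only control mean plus 3 SD; inconclusive means no clear call, values can overlap the other calls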;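 further: cells exposed to compound for four days before flow analysis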
Numbers stand for hits; i = inactive; ? = inconclusive; nt = not tested or not shown; + = active, no number. Rows were chosen to be rich in hits. Some 1.8% of all compounds tested hit in one or more screens of this group.

SMILES | ABCB6 inh MLPCN | Granule exo inh | Myeloid diff 2
CCOC1=CC2=C(C(=O)C(Cl)=CC2=O)[C@@H]2CN(S(=O)(=O)c3ccc(C)cc3)[C@@H](c3ccccc3)[C@H]12 | i | 98 | ?
COC(=O)CN(C#N)c1nc(N(C)C)nc(N(C)C)n1 | i | i | i
O=C1C=C(NCc2ccccc2)c2ccccc2C1=O | i | 82 | +
Cc1[nH]c(=O)[nH]c(=O)c1NC(=O)c1sc2nc3c(C)cccc3cc2c1N | i | i | +
COc1cccc(C(=O)NCC(=O)N/N=C/c2cn[nH]c2-c2ccccc2)c1 | i | i | i
Cc1cc(C(=O)Cn2cnc3ccc(Cl)cc3c2=O)c(C)n1C1CC1 | i | i | i
CSc1nc(SCC(=O)NCc2ccco2)c2c3c(sc2n1)CN(C)CC3 | 72 | i | i
CCCN(CCC)CC(O)Cn1cc(/C=C/C(=O)c2ccccc2)c2ccccc21 (centres undefined) | i | 92 | i
CCc1nc2c(OCc3ccc(F)cc3)cccn2c1N(C)C(=O)c1ccc(C)cc1 | i | i | i
CC(=O)NCC(c1cccs1)S(=O)(=O)c1ccc(F)cc1 (centres undefined) | i | i | i
COC(=O)C[C@@H]1CC[C@@H](NS(=O)(=O)c2ccc(OC)cc2)[C@@H](CO)O1 | nt | i | i
O=c1c2c3c(sc2nc(NCCO)n1CCc1ccccc1)CCCCC3 | i | i | i
CCOC(=O)CCc1nc2ccccc2[nH]1 | i | i | i
CN1C[C@@H]2[C@@H]3C(=O)N(C)C(=O)[C@@H]3[C@](Cc3ccccc3)(C1=O)N2C(=O)c1ccc(F)cc1 | i | i | i
Nc1c(C(=O)Nc2nc3ccccc3s2)sc2nc(-c3cccs3)ccc12 | i | i | +
CC1CCC(C(C)C)C(OC(=O)C[n+]2cc(-c3ccc(Cl)cc3)n3c2CCC3)C1 (centres undefined) | i | 64 | i
CN(C)S(=O)(=O)c1cccc(NC(=O)CCCSc2ccccc2)c1 | i | i | i
Cc1cccn2c(=O)c3cc(C(N)=S)c(=N)n(CCCOC(C)C)c3nc12 | i | i | +
Oc1c(C=Nc2ccccc2)sc(=S)n1Cc1ccccc1 | i | i | +
Cc1nnc(N2C(=O)C(O)=C(C(=O)c3ccco3)C2c2ccc(F)cc2)s1 (centres undefined) | i | i | i
COC(=O)[C@@]12C[C@@H](CC(=O)N3CCSCC3)C(=O)N(CCc3ccc(OC)c(OC)c3)C1=CCC(C)(C)C2 | nt | i | i
COc1ccc(S(=O)(=O)N(C)CC(=O)NCc2ccco2)cc1Cl | i | i | +
CC(Sc1nnc(-c2ccccc2Br)n1-c1cccc(C(F)(F)F)c1)C(N)=O (centres undefined) | i | i | i
O=C(Cn1c2ccccc2c2nc3n(c(=O)c21)CCS3)Nc1ccccc1C(F)(F)F | i | i | i
Cn1nc(C(F)(F)F)c(/C=N/OC(=O)c2ccccc2)c1Cl | i | 57 | i
SMILES | ABCB6 inh MLPCN | Granule exo inh | Myeloid diff 2
COCCNc1nc(NCc2ccc(NC(C)=O)cc2)c2sc(-c3ccccc3)cc2n1 | i | i | ?
O=C(/C=C/c1ccc(F)cc1)N1CCCN(C(=O)/C=C/c2ccc(F)cc2)CC1 | i | i | i
COC(=O)c1ccc(N2Cc3ccccc3/C2=N\C(=O)Nc2ccccc2)cc1 | i | i | i
COc1ccc(N2CCN(C(=O)COC(=O)c3ccco3)CC2)cc1 | i | i | +
CCOC(=O)c1ccc(S(=O)(=O)N2CCC(C(=O)O)CC2)cc1 | i | i | +
Cc1ccc(-c2csc(NC(=O)c3cc([N+](=O)[O-])ccc3N3CCOCC3)n2)cc1 | i | i | i
O=C(Nc1ccc(S(=O)(=O)N2CCOCC2)cc1)C1CCN(S(=O)(=O)c2ccccc2)CC1 | i | i | i
FC(F)(F)c1cc(C(F)(F)F)n2nc(-c3sccc3-n3cccc3)cc2n1 | i | i | +
Nc1c(C(=O)N2CCCCCC2)oc2ccccc12 | i | i | i
COc1cc(/C=C/C(=O)OCC(=O)c2ccc(OC(F)F)cc2)ccc1O | i | 67 | i
CC(C)(C)c1cc(C(=O)NN)n(Cc2ccc(F)cc2)n1 | i | i | i
COCCN(C(=O)CSc1nc2ccccc2o1)c1c(N)n(Cc2ccccc2)c(=O)[nH]c1=O | i | i | i
C(=NN=Cc1c[nH]c2ccccc12)c1c[nH]c2ccccc12 | i | i | i
COc1cccc(Nc2nc(C(N)c3ccccc3)cs2)n1 (centres undefined) | i | i | +
COc1ccc(/C=C/C(=O)c2ccc(O)cc2)cc1CN1CCOCC1 | i | i | +
Cc1nn(-c2ccccc2)c(Cl)c1/C=N/Nc1nc2ccccc2n1C | i | 90 | i
CCOC(=O)c1cnn(-c2ccccn2)c1N | i | i | i
CS(=O)(=O)c1ccc(C(=O)Nc2cc(-c3ccccc3)nn2-c2ccccc2)cc1 | i | i | i
CN(C)c1ccc(C(CNS(=O)(=O)c2ccc(F)cc2)c2c[nH]c3ccccc23)cc1 (centres undefined) | i | i | i
CC(=O)c1c(C)n([O-])c2cc(F)c(F)cc2[n+]1=O | i | i | +
N#CC(C#N)=C1NC2(CCCCC2)Cc2ccccc21 | i | i | i
COc1ccc(C2=CC(=O)N(Nc3ccccc3)C2=O)cc1 | i | i | i
O=[N+]([O-])c1ccc(S(=O)(=O)CC(CN2CCOCC2)N2CCOCC2)cc1 (centres undefined) | i | i | i
Cc1ccc2nsnc2c1NC(=O)c1ccc(-c2cc(Cl)ccc2Cl)o1 | i | i | i
CCCCCOc1ccc(/C(C)=N/NC2=NCCN2)cc1 | i | i | i
SMILES | ABCB6 inh MLPCN | Granule exo inh | Myeloid diff 2
Nc1ccc(N2CCCC2)c(S(=O)(=O)Nc2cccc(C(F)(F)F)c2)c1 | i | i | +
Cc1cc(C)n(Cc2ccc(C(=O)NN)o2)n1 | i | i | +
COC(=O)c1nc(NC(=O)c2cc(OC)c(OC)c(OC)c2)n[nH]1 | i | i | i
O=C(COC(=O)c1cccc(S(=O)(=O)N2CCCCC2)c1)NCc1ccccc1 | i | i | i
O=C(CSc1nc(-c2ccccc2)cs1)NCCN1C(=O)CSC1=O | i | i | i
CC[n+]1c(/C=C/Nc2ccccc2)sc2ccccc21 | i | i | i
O=C1C(Br)=C(c2ccccc2)C(c2ccccc2)=C1c1ccccc1 | i | 106 | ?
C=CCn1c(SCC(=O)c2ccc(O)c(O)c2)nnc1-c1cccc(OC)c1 | i | i | i
O=C(C1CCC(CNc2nc(=S)[nH]c3ccccc23)CC1)N1CCN(c2ccccn2)CC1 (centres undefined) | i | i | +
CC(C)C[C@H]1CN(CCCC[C@H]2CNC(=O)C(=O)N2CCc2ccccc2)C(=O)C(=O)N1CC1CCCCC1 | i | i | i
Cc1nc(-c2cccc(NC(=O)c3ccc(-n4cccn4)cc3)c2)cs1 | i | i | i
O=c1[nH]c2cc3ccccc3cc2nc1-c1nnnn1Cc1ccccc1 | i | i | i
CC1(C)OC(=O)C2=C(C[C@@H](CCOCc3ccccc3)O[C@@H]2c2ccc(F)cc2)O1 | i | i | i
CC(C)(C)OC(=O)[C@H](Cc1ccccc1)NC(=O)c1[nH]cnc1C(=O)N[C@@H](Cc1ccccc1)C(=O)OCc1ccccc1 | i | i | i
COc1ccc(-c2c(C#N)c(SCC(=O)c3cc4ccccc4oc3=O)nc(C)c2C(=O)Nc2ccccc2)cc1 | i | i | ?
Cc1cc(C(=O)N/N=C/c2ccc([N+](=O)[O-])s2)c2ccccc2n1 | i | i | +
C=CCn1cccc(C(=O)Nc2ccc(F)cc2)c1=O | i | i | i
